Data from the supplement of paper PMC9942566.
Counter-ions that a name gives are not always drawn. ± gives the standard deviation of the averaged measurements.

Tested on: Serratia marcescens K904 PosmB-luxCDABE reporter (pMQ747)
Assay: PosmB-lux reporter fold induction (RLU/OD600 relative to no-compound control), highest over Biolog concentrations; higher = stronger Rcs reporter activation
Settings: Biolog plate: PM11; well positions: C1-4; wild type K904; 4 h
Experimental: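 Serratia marcescens K904 (wild type) or its isogenic ΔrcsB mutant, carrying the Rcs-dependent PosmB-luxCDABE reporter plasmid pMQ747, was grown in LB at OD600 0.1 in Biolog Phenotype MicroArray plates PM11-20 for 4 h at 30-32°C. Each compound is present at 3-4 proprietary concentrations (not stated); per the Fig. S1 legend the value given is the highest fold over those wells. Three independent trials.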

SMILES | PosmB-lux reporter fold induction
Cc1c(N)nc([C@H](CC(N)=O)NC[C@H](N)C(N)=O)nc1C(=O)N[C@H](C(=O)N[C@H](C)[C@@H](O)[C@H](C)C(=O)N[C@H](C(=O)NCCc1nc(-c2nc(C(=O)NCCC[S+](C)C)cs2)cs1)[C@@H](C)O)[C@@H](OC1OC(CO)C(O)C(O)C1OC1OC(CO)C(O)C(OC(N)=O)C1O)c1cnc[nH]1 (stereo not given in full) [Bleomycin] | 1.6 ± 0.14

Same assay, conditions: Biolog plate: PM11; well positions: G9-12; wild type K904; 4 h

SMILES | PosmB-lux reporter fold induction
O=[Te]([O-])[O-].[K+].[K+] [Potassium tellurite] | 1.58 ± 0.69

Same assay, conditions: Biolog plate: PM13; well positions: B9-12; wild type K904; 4 h

SMILES | PosmB-lux reporter fold induction
CCn1cc(C(=O)O)c(=O)c2cc3c(cc21)OCO3 [Oxolinic acid] | 2.12 ± 0.57

Same assay, conditions: Biolog plate: PM13; well positions: C9-12; wild type K904; 4 h

SMILES | PosmB-lux reporter fold induction
[K+].[K+].[O]=[Cr](=[O])([O-])[O-] [Potassium chromate] | 2.55 ± 0.8

Same assay, conditions: Biolog plate: PM13; well positions: E5-8; wild type K904; 4 h

SMILES | PosmB-lux reporter fold induction
CN[C@@H]1[C@@H](O)[C@@H](O[C@@H]2[C@@H](O)[C@H](O[C@H]3O[C@H]([C@@H](C)O)[C@@H](O)[C@H](O)[C@H]3N)[C@@H](N)C[C@H]2N)OC[C@]1(C)O [Geneticin (G418)] | 1.38 ± 0.22

Same assay, conditions: Biolog plate: PM14; well positions: B5-8; wild type K904; 4 h

SMILES | PosmB-lux reporter fold induction
CCCCc1ccc(C(=O)O)nc1 [Fusaric acid] | 3.83 ± 1.8

Same assay, conditions: Biolog plate: PM14; well positions: B9-12; wild type K904; 4 h

SMILES | PosmB-lux reporter fold induction
O=[As]([O-])([O-])[O-].[Na+].[Na+].[Na+] [Sodium arsenate] | 2.1 ± 0.74

Same assay, conditions: Biolog plate: PM14; well positions: C9-12; wild type K904; 4 h

SMILES | PosmB-lux reporter fold induction
N#CO [Sodium cyanate] | 2.06 ± 0.13

Same assay, conditions: Biolog plate: PM14; well positions: D1-4; wild type K904; 4 h

SMILES | PosmB-lux reporter fold induction
[Cl][Cd][Cl] [Cadmium chloride] | 1.35 ± 0.73

Same assay, conditions: Biolog plate: PM14; well positions: D5-8; wild type K904; 4 h

SMILES | PosmB-lux reporter fold induction
O=C(O)CI [Iodoacetate] | 1.93 ± 0.39

Same assay, conditions: Biolog plate: PM14; well positions: D9-12; wild type K904; 4 h

SMILES | PosmB-lux reporter fold induction
[Na+].[Na+].[O]=[Cr](=[O])([O-])[O][Cr](=[O])(=[O])[O-] [Sodium dichromate] | 1.55 ± 0.067

Same assay, conditions: Biolog plate: PM14; well positions: G9-12; wild type K904; 4 h

SMILES | PosmB-lux reporter fold induction
O=[N+]([O-])[O-].[Na+] [Sodium nitrate] | 3.75 ± 1.3

Same assay, conditions: Biolog plate: PM15; well positions: E9-12; wild type K904; 4 h

SMILES | PosmB-lux reporter fold induction
C[n+]1ccc(-c2cc[n+](C)cc2)cc1 [Methyl viologen] | 1.4 ± 0.25

Same assay, conditions: Biolog plate: PM15; well positions: G5-8; wild type K904; 4 h

SMILES | PosmB-lux reporter fold induction
[N-]=[N+]=[N-] [Sodium azide] | 34 ± 10

Same assay, conditions: Biolog plate: PM15; well positions: H1-4; wild type K904; 4 h

SMILES | PosmB-lux reporter fold induction
O=[N+]([O-])c1ncc[nH]1 [2-Nitroimidazole] | 1.17 ± 0.56

Same assay, conditions: Biolog plate: PM16; well positions: C1-4; wild type K904; 4 h

SMILES | PosmB-lux reporter fold induction
CN(C)S(=O)(=O)N(SC(F)(Cl)Cl)c1ccccc1 [dichlofluanid] | 1.03 ± 0.34

Same assay, conditions: Biolog plate: PM16; well positions: C9-12; wild type K904; 4 h

SMILES | PosmB-lux reporter fold induction
CCCCCCCCCCCCCCCC[n+]1ccccc1 [cetylpyridinium] | 1.47 ± 0.48

Same assay, conditions: Biolog plate: PM16; well positions: D1-4; wild type K904; 4 h

SMILES | PosmB-lux reporter fold induction
O=[N+]([O-])c1ccc(Cl)c([N+](=O)[O-])c1 [1-chloro-2,4-dinitrobenzene] | 1.37 ± 0.54

Same assay, conditions: Biolog plate: PM16; well positions: F1-4; wild type K904; 4 h

SMILES | PosmB-lux reporter fold induction
O=[Te]([O-])[O-].[K+].[K+] [potassium tellurite] | 1.75 ± 1.1

Same assay, conditions: Biolog plate: PM16; well positions: F5-8; wild type K904; 4 h

SMILES | PosmB-lux reporter fold induction
O=[Se]([O-])[O-].[Na+].[Na+] [sodium selenite] | 1.03 ± 0.38

Same assay, conditions: Biolog plate: PM17; well positions: A5-8; wild type K904; 4 h

SMILES | PosmB-lux reporter fold induction
NC(CCl)C(=O)O [b-chloro-L-alanine hydrochloride] | 1.57 ± 0.59

Same assay, conditions: Biolog plate: PM17; well positions: B5-8; wild type K904; 4 h

SMILES | PosmB-lux reporter fold induction
CNC1CC(N)C(O)C(OC2OC(CO)C(O)C3OC4(OC(C(N)CO)C(O)C(O)C4O)OC23)C1O (stereo not given) [hygromycin B] | 1.46 ± 0.35

Same assay, conditions: Biolog plate: PM17; well positions: C1-4; wild type K904; 4 h

SMILES | PosmB-lux reporter fold induction
Nc1ccncc1 [4-aminopyridine] | 10.2 ± 7.7

Same assay, conditions: Biolog plate: PM17; well positions: D1-4; wild type K904; 4 h

SMILES | PosmB-lux reporter fold induction
CC1=C(C(=O)Nc2ccccc2)S(=O)(=O)CCO1 [oxycarboxin] | 2.25 ± 0.26

Same assay, conditions: Biolog plate: PM17; well positions: D5-8; wild type K904; 4 h

SMILES | PosmB-lux reporter fold induction
Nc1ncn[nH]1 [3-amino-1,2,4-triazole] | 1.11 ± 0.18

Same assay, conditions: Biolog plate: PM17; well positions: G1-4; wild type K904; 4 h

SMILES | PosmB-lux reporter fold induction
O=C(O)CCCc1ccc(N(CCCl)CCCl)cc1 [chlorambucil] | 1.34 ± 0.1

Same assay, conditions: Biolog plate: PM18; well positions: C9-12; wild type K904; 4 h

SMILES | PosmB-lux reporter fold induction
Oc1c(Cl)c(Cl)c(Cl)c(Cl)c1Cl [pentachloro-phenol] | 1.04 ± 0.25

Same assay, conditions: Biolog plate: PM18; well positions: E5-8; wild type K904; 4 h

SMILES | PosmB-lux reporter fold induction
[O-][I+3]([O-])([O-])O [sodium m-periodate] | 2.47 ± 0.4

Same assay, conditions: Biolog plate: PM18; well positions: E9-12; wild type K904; 4 h

SMILES | PosmB-lux reporter fold induction
[Cl][Sb]([Cl])[Cl] [antimony (III) chloride] | 0.722 ± 0.067

Same assay, conditions: Biolog plate: PM18; well positions: F1-4; wild type K904; 4 h

SMILES | PosmB-lux reporter fold induction
NNC(N)=O [semicarbazide] | 3.39 ± 0.38

Same assay, conditions: Biolog plate: PM18; well positions: G1-4; wild type K904; 4 h

SMILES | PosmB-lux reporter fold induction
Oc1cc(Cl)ccc1Oc1ccc(Cl)cc1Cl [triclosan] | 1.45 ± 0.61

Same assay, conditions: Biolog plate: PM18; well positions: G5-8; wild type K904; 4 h

SMILES | PosmB-lux reporter fold induction
Nc1n[nH]c(N)n1 [3,5-diamino-1,2,4-triazole (Guanazole)] | 1.96 ± 0.29

Same assay, conditions: Biolog plate: PM18; well positions: H5-8; wild type K904; 4 h

SMILES | PosmB-lux reporter fold induction
Oc1ccccc1-c1ccccc1 [2-phenylphenol] | 2.88 ± 0.52

Same assay, conditions: Biolog plate: PM18; well positions: H9-12; wild type K904; 4 h

SMILES | PosmB-lux reporter fold induction
CC1=CC(=O)c2c(O)cccc2C1=O [plumbagin] | 0.936 ± 0.027

Same assay, conditions: Biolog plate: PM20; well positions: C5-8; wild type K904; 4 h

SMILES | PosmB-lux reporter fold induction
CN1[C@@H]2CC[C@H]1C[C@@H](OC(=O)C(CO)c1ccccc1)C2 (stereo not given in full) [atropine] | 2.56 ± 0.59

Same assay, conditions: Biolog plate: PM20; well positions: E5-8; wild type K904; 4 h

SMILES | PosmB-lux reporter fold induction
CCCCCCCCCCCCNC(=N)N [dodine] | 1.94 ± 0.27

Same assay, conditions: Biolog plate: PM20; well positions: G1-4; wild type K904; 4 h

SMILES | PosmB-lux reporter fold induction
O=C1C2CC=CCC2C(=O)N1SC(Cl)(Cl)Cl (stereo not given) [captan] | 2.3 ± 0.41

Same assay, conditions: Biolog plate: PM20; well positions: G9-12; wild type K904; 4 h

SMILES | PosmB-lux reporter fold induction
Oc1cccc2cccnc12 [8-hydroxy-quinoline] | 2.7 ± 0.72

Same assay, conditions: Biolog plate: PM20; well positions: H1-4; wild type K904; 4 h

SMILES | PosmB-lux reporter fold induction
O=C1C=C2C(=CCOC2O)O1 (stereo not given) [patulin] | 1.71 ± 0.23

Same assay, conditions: Biolog plate: PM20; well positions: H5-8; wild type K904; 4 h

SMILES | PosmB-lux reporter fold induction
Cc1ccc(N(SC(F)(Cl)Cl)S(=O)(=O)N(C)C)cc1 [tolylfluanid] | 1.32 ± 0.14
